This passage reports composite z-score and z-score results from PubChem BioAssay.

Calls of active or inactive are those of the source. Unless noted, the rule behind the calls is not given here.

In assay [1] the test system is Wnt5a (protein binding on small-molecule microarray). Kind of assay: Wnt5a binders on small-molecule microarray, primary screen, biophysical, 635/667 nm fluorescence (AID 1142).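 Note: fluorescence read at 667 nm with signal to noise per printed feature.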 The note with it: 635 nm fluorescence, higher = more signal.
The nature of assay [2]: cell viability in Huh7 cells, primary screen, cytotoxicity control for HCV replication inhibitor project, CellTiter-Glo luminescence, basal, 48 h (AID 1143).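 Note: Huh7 hepatoma cells carrying a hepatitis C replication reporter with no stimulus; test concentration not given here.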 The note with it: Huh7 HCV replicon, higher = more signal, called active from +8 up or from −8 down.
The nature of assay [3]: P. aeruginosa biofilm formation inhibitors, primary screen, PAO1 strain, BacTiter-Glo luminescence, LB-PBS (AID 1144). Conditions: 12 h, higher = more signal.
Assay [4] is described as follows: CREB reporter modulators without forskolin, primary screen, cell-based, PC12, CRE-LacZ reporter, unstimulated (AID 1145). The note with it: no forskolin, luminescence, 4.5 h, higher = more signal, called active from +8 up or from −8 down.
Assay [5] can be described thus: CREB reporter modulators under forskolin, primary screen, cell-based, PC12, CRE-LacZ reporter, forskolin-stimulated (AID 1146).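 Note: PC12 cells with 6xCRE LacZ reporter stimulated by forskolin 10 µM; beta-galactosidase reporter signal reflecting CREB driven transcription.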 Conditions: luminescence, 4.5 h, higher = more signal, called active from +8 up or from −8 down.
For assay [6], the target named is Streptavidin (Streptomyces avidinii) (UniProt P22629). Briefly: streptavidin binders on small-molecule microarray, primary screen, artefact control for SMM compound annotation, biophysical, 635/667 nm fluorescence (AID 1147).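 Note: signal reflects streptavidin binding to arrayed compounds as a control protein.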 Conditions: streptavidin binding, higher = more signal.
Sequence of Streptavidin (Streptomyces avidinii) (P22629 whole entry, looked up): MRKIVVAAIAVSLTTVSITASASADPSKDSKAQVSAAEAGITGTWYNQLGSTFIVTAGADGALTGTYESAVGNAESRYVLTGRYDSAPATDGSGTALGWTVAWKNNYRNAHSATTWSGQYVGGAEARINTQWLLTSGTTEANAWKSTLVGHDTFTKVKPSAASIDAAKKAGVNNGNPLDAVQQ
A short description of assay [7]: small-molecule binders of probe aInhba, primary screen, biochemical, small-molecule microarray, 635/667 nm fluorescence (AID 1148).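 Note: score merges 667nm spot fluorescence with signal-to-noise for antibody binding to printed compounds.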 The note with it: higher = more signal.
For assay [8], the target named is Torsin-1A (Homo sapiens) (UniProt O14656). Briefly: torsin A binders from cell lysate, primary screen, small-molecule microarray, wild-type, 635/667 nm (AID 1149). Conditions: COS7 hTOR1A-WT lysate, 635 nm fluorescence, higher = more signal.
Sequence of Torsin-1A (Homo sapiens) (O14656 whole entry, looked up): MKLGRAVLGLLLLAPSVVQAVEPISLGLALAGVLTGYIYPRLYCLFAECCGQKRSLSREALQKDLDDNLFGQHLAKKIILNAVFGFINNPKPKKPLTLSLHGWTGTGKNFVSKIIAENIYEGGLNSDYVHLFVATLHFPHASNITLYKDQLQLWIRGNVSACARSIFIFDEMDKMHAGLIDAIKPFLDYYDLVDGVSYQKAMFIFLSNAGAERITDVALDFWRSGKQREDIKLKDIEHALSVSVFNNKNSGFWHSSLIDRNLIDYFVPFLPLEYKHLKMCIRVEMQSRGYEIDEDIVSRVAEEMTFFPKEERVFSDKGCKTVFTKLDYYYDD
Assay [9] has the same target. Kind of assay: small-molecule binders of mutant TOR1A in lysate, primary screen, cell lysate, small-molecule microarray, COS7 lysate, 635/667 nm fluorescence (AID 1150).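 Note: score pools 667 nm emission and signal to noise measuring lysate protein binding.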 The note with it: COS7 hTOR1A mutant lysate, 635 nm fluorescence, higher = more signal.
For assay [10], the system named is Sonic hedgehog protein (Shh). Kind of assay: small-molecule binders of Shh protein, primary screen, biochemical, small-molecule microarray, 635/667 nm fluorescence (AID 1151).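 Note: Shh protein binding to compounds spotted on small-molecule microarray slides; score combines spot fluorescence intensity with signal-to-noise across triplicate slides.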 Conditions: small-molecule microarray binding, 635 nm fluorescence; higher = more signal.
A short description of assay [11]: E. coli DRC41 culture turbidity changes, primary screen, E. coli filamentation inducer project, strain DRC41, OD650, 48 h (AID 1152).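 Note: E. coli MC1000 strain DRC41 lacking acrAB efflux pump and sulA.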 The note with it: E. coli DRC41 (acrAB sulA), higher = more signal, called active from +8 up or from −8 down.
Assay [12] in a line: small-molecule binders of probe aLefty1, primary screen, biochemical, small-molecule microarray, 635/667 nm fluorescence (AID 1153).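 Note: score merges spot fluorescence with signal-to-noise ratio from the scanned slide images.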 Conditions: higher = more signal.
The nature of assay [13]: PSAC antagonists in infected red cells, primary screen, cell-based, P. falciparum Indochina, OD700, 1 h (AID 1154). Conditions: P. falciparum Indochina infected RBC osmotic lysis, higher = more signal, called active from +8 up or from −8 down.
The nature of assay [14]: PSAC antagonists in infected red cells, primary screen, cell-based, P. falciparum Indochina, OD700, 2 h (AID 1155).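 Note: lysis reports solute entry through the parasite surface anion channel PSAC; channel blockers reduce lysis of infected cells.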 Conditions: P. falciparum Indochina infected erythrocytes, osmotic lysis OD700; higher = more signal, called active from +8 up or from −8 down.
A short description of assay [15]: osmotic lysis modulators in infected erythrocytes, primary screen, PSAC antagonist project, cell-based, P. falciparum Indochina, OD700, 3 h (AID 1156). Conditions: higher = more signal, called active from +8 up or from −8 down.
Assay [16] is described as follows: PSAC antagonists in infected red cells, primary screen, cell-based, P. falciparum Indochina, OD700, 18 h (AID 1157). The note with it: P. falciparum Indochina infected erythrocytes, osmotic lysis OD700, 18 h; higher = more signal, called active from +8 up or from −8 down.
Assay [17] in a line: modulators of S6 phosphorylation in cells, primary screen, cell-based, A549, cytoblot, luminescence, serum-stimulated (AID 1158).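 Note: serum-stimulated A549 lung adenocarcinoma cells; signal is phosphorylated S6 detected by cytoblot immunostaining with HRP secondary.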 The note with it: A549 phospho-S6 cytoblot, 5 h, higher = more signal.
In assay [18] the target is NADPH oxidase 2 (Homo sapiens) (UniProt P04839). Briefly: NOX2-dependent H2O2 signal modulators, primary screen, NOX inhibitor project, cell-based, HEK293-NOX2, PMA-stimulated, Amplex Red fluorescence (AID 1159). Note: test concentration not given here. Conditions: 45 min, higher = more signal, called active from +8 up or from −8 down.
Sequence of NADPH oxidase 2 (Homo sapiens) (P04839 whole entry, looked up): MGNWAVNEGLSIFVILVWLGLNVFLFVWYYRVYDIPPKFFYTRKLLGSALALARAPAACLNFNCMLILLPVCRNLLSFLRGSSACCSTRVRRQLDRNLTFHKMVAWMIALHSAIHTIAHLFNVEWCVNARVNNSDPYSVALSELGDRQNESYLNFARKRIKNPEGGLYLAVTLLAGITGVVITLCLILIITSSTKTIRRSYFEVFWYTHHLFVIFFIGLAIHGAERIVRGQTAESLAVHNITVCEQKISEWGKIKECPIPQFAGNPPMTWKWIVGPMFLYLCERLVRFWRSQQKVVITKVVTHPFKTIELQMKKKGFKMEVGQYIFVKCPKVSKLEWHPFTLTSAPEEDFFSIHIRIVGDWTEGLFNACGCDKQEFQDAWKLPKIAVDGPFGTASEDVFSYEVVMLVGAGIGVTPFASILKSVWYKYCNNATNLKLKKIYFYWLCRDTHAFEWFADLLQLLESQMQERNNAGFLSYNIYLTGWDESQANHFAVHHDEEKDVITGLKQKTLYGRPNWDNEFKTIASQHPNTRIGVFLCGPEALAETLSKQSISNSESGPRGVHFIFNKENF
Assay [19] has as its target NADPH oxidase 4 (Homo sapiens) (UniProt Q9NPH5). Briefly: NOX4-dependent H2O2 signal modulators, primary screen, NOX inhibitor project, cell-based, HEK293-NOX4, tetracycline-induced, Amplex Red fluorescence (AID 1160). The note with it: 45 min, higher = more signal, called active from +8 up or from −8 down.
Assay [20] has as its target NADPH oxidase 5 (Homo sapiens) (UniProt Q96PH1). Kind of assay: NOX5-dependent H2O2 signal modulators, primary screen, NOX inhibitor project, cell-based, HEK293-NOX5, Amplex Red fluorescence (AID 1161). The note with it: HEK293-NOX5, ionomycin, 45 min, higher = more signal.

Sequence of NADPH oxidase 5 (Homo sapiens) (Q96PH1 whole entry, looked up): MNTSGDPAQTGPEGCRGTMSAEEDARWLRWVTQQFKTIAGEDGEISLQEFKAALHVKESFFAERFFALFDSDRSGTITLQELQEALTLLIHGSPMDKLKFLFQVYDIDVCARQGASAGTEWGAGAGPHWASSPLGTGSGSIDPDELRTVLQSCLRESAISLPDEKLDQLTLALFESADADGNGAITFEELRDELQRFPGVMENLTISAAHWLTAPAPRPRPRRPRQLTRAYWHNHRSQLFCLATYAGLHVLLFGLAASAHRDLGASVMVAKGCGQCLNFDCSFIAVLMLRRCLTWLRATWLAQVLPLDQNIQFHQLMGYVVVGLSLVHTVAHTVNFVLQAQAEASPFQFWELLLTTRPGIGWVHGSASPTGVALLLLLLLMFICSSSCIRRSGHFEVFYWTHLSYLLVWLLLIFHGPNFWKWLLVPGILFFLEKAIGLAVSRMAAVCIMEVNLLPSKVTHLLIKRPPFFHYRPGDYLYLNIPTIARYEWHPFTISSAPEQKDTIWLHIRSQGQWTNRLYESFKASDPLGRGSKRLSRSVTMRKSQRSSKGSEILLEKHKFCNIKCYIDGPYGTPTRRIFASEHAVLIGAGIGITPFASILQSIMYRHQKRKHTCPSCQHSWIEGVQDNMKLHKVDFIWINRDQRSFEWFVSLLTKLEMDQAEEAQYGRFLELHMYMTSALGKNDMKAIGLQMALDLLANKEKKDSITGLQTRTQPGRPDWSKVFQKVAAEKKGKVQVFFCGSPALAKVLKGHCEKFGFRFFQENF
Sequence of NADPH oxidase 4 (Homo sapiens) (Q9NPH5 whole entry, looked up): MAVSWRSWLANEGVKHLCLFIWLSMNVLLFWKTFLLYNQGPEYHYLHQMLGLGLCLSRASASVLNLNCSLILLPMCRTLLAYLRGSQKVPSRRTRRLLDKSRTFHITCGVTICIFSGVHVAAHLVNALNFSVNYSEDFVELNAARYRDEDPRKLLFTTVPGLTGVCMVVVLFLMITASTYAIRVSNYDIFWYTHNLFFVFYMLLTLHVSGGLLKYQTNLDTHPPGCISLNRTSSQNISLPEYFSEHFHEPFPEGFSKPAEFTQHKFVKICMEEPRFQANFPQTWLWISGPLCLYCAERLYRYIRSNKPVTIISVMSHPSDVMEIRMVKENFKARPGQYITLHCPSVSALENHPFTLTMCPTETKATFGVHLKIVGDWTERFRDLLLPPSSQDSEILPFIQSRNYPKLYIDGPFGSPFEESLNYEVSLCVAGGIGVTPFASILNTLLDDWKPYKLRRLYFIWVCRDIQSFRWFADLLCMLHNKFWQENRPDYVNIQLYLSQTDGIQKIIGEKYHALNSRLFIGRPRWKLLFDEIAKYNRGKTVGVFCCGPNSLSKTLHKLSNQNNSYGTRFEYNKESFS

Regarding `[N-]=[N+]=NCc1ccccc1[C@H]1OC(c2ccc(OCCCO)cc2)=N[C@@]1(CCS(=O)(=O)c1ccccc1)C(=O)NCc1ccccc1`, the composite z-score in assay [1] is 0.486; in [6] it was 1.25; in assay [7], 0.282; with Torsin-1A (Homo sapiens) [8] it was 0.61; with Torsin-1A (Homo sapiens) [9], 0.563; in assay [10], -0.081. In [12], the composite z-score is -0.271. The z-score is -1.14 (inactive) in [2]; 0.318 (inactive) in assay [3]; 0.549 (inactive) in assay [4]; -0.0054 (inactive) in [5]; 1.14 (inactive) in [11]; 25 (active) in assay [13]. In addition, the z-score in assay [14] is 8.39 (active); in [15] it was 1.49 (inactive); in [16] it was 1.38 (inactive); in assay [17], 0.127; in [18], 2.27 (inactive); in assay [19] it was 0.837 (inactive). The molecule also had a z-score in assay [20] of -0.887.

For `COCCOC(=O)N1C(=O)[C@@]2(c3cc(C#Cc4ccc(OC)cc4)ccc31)[C@H](c1ccc(OCCO)cc1)N1[C@H](c3ccccc3)[C@H](c3ccccc3)OC(=O)[C@H]1[C@@H]2C(=O)Nc1nc2ccccc2s1`, the composite z-score came out at 0.144 in [1]; 1.19 in assay [6]; 0.164 in assay [7]; 0.29 with Torsin-1A (Homo sapiens) [8]; 0.461 with Torsin-1A (Homo sapiens) [9]; 0.691 in assay [10]. Moreover, the composite z-score in [12] was 0.101. The z-score in [2] was -1.1 (inactive); in assay [3], 0.408 (inactive); in assay [4], 0.272 (inactive); in assay [5] it was -0.175 (inactive); in assay [11] it was 0.905 (inactive); in assay [13], 4.12 (inactive). Besides, the z-score in [14] was 2.5 (inactive); in assay [15] it was -0.16 (inactive); in [16], 2.13 (inactive); in [17] it was 0.0972; in [18], 1.29 (inactive); in [19] it was 0.402 (inactive). The same molecule yielded a z-score in assay [20] of 0.944.

As for `O=C1C2C=CC(C(O)c3ccco3)N(Nc3ccccc3)C2C(=O)N1c1ccccc1` (stereo not given), the composite z-score in assay [1] is -0.476; in assay [6], -0.511; in [7] it was -0.0963; in the assay with Torsin-1A (Homo sapiens) [8], -1.16; with Torsin-1A (Homo sapiens) [9], 0.746; in assay [10], -0.998. Moreover, the composite z-score in assay [12] is -0.0302. Also, the z-score was 0.876 (inactive) in [2]; -0.497 (inactive) in assay [3]; 0.0467 (inactive) in assay [4]; 0.621 (inactive) in assay [5]; -0.292 (inactive) in assay [11]; 0.89 (inactive) in assay [13]. Besides, the z-score was -0.0044 (inactive) in [14]; -0.284 (inactive) in [15]; 0.851 (inactive) in assay [16]; -0.647 in assay [17]; -1.61 (inactive) in assay [18]; -2.98 (inactive) in assay [19]. The molecule also had a z-score in [20] of -2.52.

Regarding `CCOC(=O)C[C@H]1[C@H](OC(=O)c2ccc(C(=O)c3ccccc3)cc2)[C@@H](NC(=O)CC(C)C)c2cc(OCCCO)ccc2N1C(=O)Cc1ccc(OC)cc1`, the composite z-score is 0.11 in assay [1]; -0.0635 in assay [6]; 0.128 in assay [7]; 0.311 in the assay with Torsin-1A (Homo sapiens) [8]; 0.498 with Torsin-1A (Homo sapiens) [9]; -0.0145 in assay [10]. Besides, the composite z-score in [12] turned out to be 0.243. Besides, the z-score in assay [2] is -0.349 (inactive); in assay [3], -0.356 (inactive); in assay [4], 0.731 (inactive); in [5] it was -0.117 (inactive); in [11], 0.23 (inactive); in [13] it was 4.38 (inactive). For the same molecule, the z-score is 0.351 (inactive) in assay [14]; -0.0495 (inactive) in [15]; 0.0625 (inactive) in assay [16]; -0.174 in assay [17]; -0.354 (inactive) in assay [18]; 0.528 (inactive) in [19]. The same molecule displayed a z-score in assay [20] of 0.522.

With `COCCOC(=O)N1C(=O)[C@@]2(c3cc(C#CCNC(N)=O)ccc31)[C@H](c1ccc(OCCO)cc1)N1[C@H](c3ccccc3)[C@H](c3ccccc3)OC(=O)[C@H]1[C@@H]2C(N)=O`, the composite z-score in assay [1] is 0.428; in assay [6], 0.947; in assay [7], -0.0131; with Torsin-1A (Homo sapiens) [8], 0.304; with Torsin-1A (Homo sapiens) [9] it was 0.406; in [10] it was 1.44. This molecule displayed a composite z-score in [12] of -0.346. Besides, the z-score in [2] is 0.0121 (inactive); in [3], 0.529 (inactive); in assay [4], 0.228 (inactive); in [5] it was -0.304 (inactive); in assay [11] it was 0.336 (inactive); in assay [13], 4.37 (inactive). In addition, the z-score in [14] is 1.02 (inactive); in [15] it was -0.383 (inactive); in assay [16] it was 0.0173 (inactive); in assay [17] it was -0.412; in assay [18], 1.84 (inactive); in assay [19], 1.34 (inactive). Moreover, the z-score in assay [20] is 0.646.
